Measurements: PubChem BioAssay (NCATS)
Records with an inconclusive call do not appear. The source made the active and inactive calls. The call rests on the fitted dose curve; in most records, active means well fitted curve in the direction sought with a large enough effect; inconclusive means small, poorly fitted or top-dose-only effect, or another doubt; inactive means no such curve, though single readings can be large; an effect the other way counts as inactive or inconclusive.

Columns and labels:
[1] = biological target: Luciferin 4-monooxygenase (Photinus pyralis) (UniProt P08659); assay: Primary firefly luciferase (FLuc) qHTS assay for identification of artifact compounds. (AID 1845220); further: nearly all actives have a fitted effect of over 60% in size
Procedure, shortened: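 Titrated compounds were incubated 15 min at RT, protected from light, with luciferin and ATP at 10 uM; reaction started with 10 nM FLuc, luminescence imaged at 5 min, and concentration-response fitted by Hill equation.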

[2] = Primary fluorescence-based thiol-reactive (MSTI) qHTS assay for identification of artifact compounds. (AID 1845221);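 further: series mostly up to about 54 µM; thiol-reactive compounds lower the probe fluorescence signal; nearly all actives have a fitted effect of over 65% in size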
Procedure, shortened: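 Probe: MSTI 4 uM, PBS pH 7.4, 2% DMSO. Incubation 1 h, RT, light-protected. Readout fluorescence 525/598 nm.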

[3] = system: Nanoluciferase (engineered Oplophorus gracilirostris luciferase); assay: Primary Nanoluciferase (NLuc) qHTS assay for identification of artifact compounds. (AID 1845222);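 further: NLuc secreted into diluted conditioned medium of S16 cells; series mostly up to about 54 µM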
Procedure, shortened: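 qHTS format, against NLuc in S16 cell-conditioned medium. Nano-Glo substrate 1:100 was added after 15 min at room temperature. Luminescence was taken after a further 5 min.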

[4] = Quantitative High-Throughput drug screen in 47 multiple myeloma cell lines against the NCATS MIPE library collection: FR4_PLB cell viability assay (AID 1918924; further: nearly all actives have a fitted effect of over 35% in size; further: potency means the concentration at half of the fitted maximal effect)
Procedure, shortened: (§1)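 Steps: seed 500 cells per well; pin-transfer MIPE 4.0 library; incubate 48 h at 37C, 5% CO2, humidified; add CellTiter-Glo, 5 min room temperature; read luminescence.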

[5] = Quantitative High-Throughput drug screen in 47 multiple myeloma cell lines against the NCATS MIPE library collection: Delta47_JCRB cell viability assay (AID 1918925; further: nearly all actives have a fitted effect of over 45% in size; further: potency means the concentration at half of the fitted maximal effect)
Procedure, shortened: (§2)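 Myeloma cell lines, 500 cells per well, exposed to MIPE 4.0 library compounds for 48 h at 37C, 5% CO2. Viability from ATP by CellTiter-Glo luminescence; normalised to DMSO (100%) and media-only (0%) wells.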

[6] = Quantitative High-Throughput drug screen in 47 multiple myeloma cell lines against the NCATS MIPE library collection: AMO1_DSMZ cell viability assay (AID 1918927; further: nearly all actives have a fitted effect of over 30% in size; further: potency means the concentration at half of the fitted maximal effect)
Procedure, shortened: as §2

[7] = Quantitative High-Throughput drug screen in 47 multiple myeloma cell lines against the NCATS MIPE library collection: ARP1_JJKsccF8 cell viability assay (AID 1918928; further: nearly all actives have a fitted effect of over 40% in size; further: potency means the concentration at half of the fitted maximal effect)
Procedure, shortened: (§3)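 CellTiter-Glo luminescence after 48 h exposure gives viability, scaled between DMSO-only (100%) and media-only (0%) controls. Library compounds are pinned onto 500 myeloma cells per well, incubated at 37C with 5% CO2.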

[8] = Quantitative High-Throughput drug screen in 47 multiple myeloma cell lines against the NCATS MIPE library collection: ARD_JJKsccE7 cell viability assay (AID 1918929; further: potency means the concentration at half of the fitted maximal effect)
Procedure, shortened: as §2

[9] = Quantitative High-Throughput drug screen in 47 multiple myeloma cell lines against the NCATS MIPE library collection: Karpas620_DSMZ cell viability assay (AID 1918959); further: nearly all actives have a fitted effect of over 30% in size; further: potency means the concentration at half of the fitted maximal effect
Procedure, shortened: as §1

[10] = Quantitative High-Throughput drug screen in 47 multiple myeloma cell lines against the NCATS MIPE library collection: KMM1_JCRB cell viability assay (AID 1918960); further: nearly all actives have a fitted effect of over 30% in size; further: potency means the concentration at half of the fitted maximal effect
Procedure, shortened: as §3

[11] = Quantitative High-Throughput drug screen in 47 multiple myeloma cell lines against the NCATS MIPE library collection: INA6_PLB cell viability assay (AID 1918965; further: nearly all actives have a fitted effect of over 55% in size; further: potency means the concentration at half of the fitted maximal effect)
Procedure, shortened: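 CellTiter-Glo luminescence (ATP) after 48 h compound exposure, 37C/5% CO2; 500 cells/well; MIPE 4.0 approved/investigational drugs pinned in; DMSO = 100%, media only = 0% viability.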

[12] = Quantitative High-Throughput drug screen in 47 multiple myeloma cell lines against the NCATS MIPE library collection: H1112_PLB cell viability assay (AID 1918967; further: nearly all actives have a fitted effect of over 30% in size; further: potency means the concentration at half of the fitted maximal effect)
Procedure, shortened: as §2

[13] = Quantitative High-Throughput drug screen in 47 multiple myeloma cell lines against the NCATS MIPE library collection: Karpas25_ECACC cell viability assay (AID 1918968; further: nearly all actives have a fitted effect of over 35% in size; further: potency means the concentration at half of the fitted maximal effect)
Procedure, shortened: as §2

[14] = Primary redox qHTS assay for identification of artifact compounds. (AID 1845223)
Procedure, shortened: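 Redox-cycling detection via DTT (250 uM final) oxidation coupled to Amplex Red (25 uM)/HRP (250 mU/mL) in HBSS. 15 min preincubation plus 30 min after DTT, room temperature. Ex/Em 525/598 nm; 4-parameter Hill fit against DMSO and 10 uM DA3003.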

[15] = Quantitative High-Throughput drug screen in 47 multiple myeloma cell lines against the NCATS MIPE library collection: EJM_DSMZ cell viability assay (AID 1918926; further: nearly all actives have a fitted effect of over 30% in size; further: potency means the concentration at half of the fitted maximal effect)
Procedure, shortened: as §2

[16] = Quantitative High-Throughput drug screen in 47 multiple myeloma cell lines against the NCATS MIPE library collection: KHM11_PLB cell viability assay (AID 1918962); further: nearly all actives have a fitted effect of over 35% in size; further: potency means the concentration at half of the fitted maximal effect
Procedure, shortened: as §1

[17] = Quantitative High-Throughput drug screen in 47 multiple myeloma cell lines against the NCATS MIPE library collection: JIM3_ECACC cell viability assay (AID 1918963; further: nearly all actives have a fitted effect of over 35% in size; further: potency means the concentration at half of the fitted maximal effect)
Procedure, shortened: as §1

[18] = Quantitative High-Throughput drug screen in 47 multiple myeloma cell lines against the NCATS MIPE library collection: KMS27_JCRB cell viability assay (AID 1918970); further: nearly all actives have a fitted effect of over 30% in size; further: potency means the concentration at half of the fitted maximal effect
Procedure, shortened: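 CellTiter-Glo luminescence after 48 h drug exposure at 37 °C; 500 cells/well, 1536-well format, pin-tool compound addition; DMSO = 100%, media-only = 0% viability.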

[19] = Quantitative High-Throughput drug screen in 47 multiple myeloma cell lines against the NCATS MIPE library collection: JJN3_DSMZ cell viability assay (AID 1918966; further: nearly all actives have a fitted effect of over 50% in size; further: potency means the concentration at half of the fitted maximal effect)
Procedure, shortened: as §2

[20] = Quantitative High-Throughput drug screen in 47 multiple myeloma cell lines against the NCATS MIPE library collection: JIM1_ECACC cell viability assay (AID 1918964; further: potency means the concentration at half of the fitted maximal effect)
Procedure, shortened: as §2

Measured: Potency

CN(c1nccc(=O)[nH]1)C1CCN(c2nc3ccccc3n2Cc2ccc(F)cc2)CC1
active: [5] 4.69 µM | [11] 23.5 µM | [12] 23.5 µM | [13] 11.8 µM
inactive: [1] | [2] | [3] | [4] | [6] | [7] | [8] | [9] | [10]

COCCCOc1ccnc(CS(=O)c2nc3ccccc3[nH]2)c1C (centres undefined)
inactive: [1] | [2] | [3] | [14] | [4] | [5] | [15] | [6] | [9] | [10] | [16] | [17] | [11] | [12] | [18]

CCC(C)(Oc1ccc(C2(c3ccc(OC(C)(CC)C(=O)O)cc3)CCCCC2)cc1)C(=O)O (centres undefined)
active: [13] 13.2 µM
inactive: [1] | [2] | [3] | [4] | [5] | [15] | [6] | [8] | [9] | [10] | [16] | [17] | [12] | [18]

CC(=O)O[C@H]1C(=O)[C@@]2(C)C([C@H](OC(=O)c3ccccc3)[C@]3(O)C[C@H](OC(=O)[C@H](O)[C@@H](NC(=O)c4ccccc4)c4ccccc4)C(C)=C1C3(C)C)[C@]1(OC(C)=O)CO[C@@H]1C[C@@H]2O (some centres undefined)
inactive: [1] | [2] | [3] | [14] | [4] | [15] | [7] | [16] | [17] | [13]

Nc1nc(N)c(N=O)c(OCC2CCCCC2)n1
active: [4] 18.7 µM | [5] 4.18 µM | [15] 10.5 µM | [6] 13.2 µM | [7] 14.8 µM | [8] 5.26 µM | [9] 13.2 µM | [10] 6.62 µM | [17] 9.35 µM | [11] 5.26 µM | [19] 16.6 µM | [13] 5.9 µM | [18] 6.62 µM

COc1ccc(C2(C#N)CCC(C(=O)O)CC2)cc1OC1CCCC1 (centres undefined)
inactive: [1] | [2] | [3] | [14] | [4] | [15] | [6] | [8] | [9] | [10] | [17] | [19]
active: [11] 18.7 µM | [13] 23.5 µM

COc1ccccc1N1CCN(CCN(C(=O)C2CCCCC2)c2ccccn2)CC1
active: [5] 10.5 µM | [6] 2.96 µM | [11] 3.72 µM | [18] 9.35 µM
inactive: [1] | [2] | [3] | [4] | [15] | [7] | [17] | [13]

CN(C)C(=O)[C@H](O)[C@H](Cc1ccccc1)NC(=O)c1cc2cc(Cl)ccc2[nH]1
active: [5] 4.18 µM | [6] 6.62 µM | [8] 16.6 µM | [11] 0.833 µM | [19] 1.66 µM | [13] 1.66 µM
inactive: [1] | [2] | [3] | [14] | [16]

CC[C@]1(O)C[C@H]2CN(CCc3c([nH]c4ccccc34)[C@@](C(=O)OC)(c3cc4c(cc3OC)N(C=O)[C@H]3[C@@](O)(C(=O)OC)[C@H](OC(C)=O)[C@]5(CC)C=CCN6CC[C@]43[C@@H]65)C2)C1
active: [5] 0.0047 µM | [6] 0.372 µM | [7] 0.003 µM | [8] 0.0662 µM | [9] 0.0166 µM | [10] 0.0469 µM | [20] 0.0209 µM | [19] 0.0935 µM | [12] 0.0093 µM | [13] 0.0105 µM | [18] 0.0166 µM
inactive: [4]

CC(C)[N+]1(C)[C@@H]2CC[C@H]1CC(OC(=O)C(CO)c1ccccc1)C2 (some centres undefined)
active: [18] 14.8 µM
inactive: [4] | [5] | [15] | [17] | [19] | [12]

CS(=O)(=O)OCCCCOS(C)(=O)=O
active: [4] 4.18 µM
inactive: [5] | [6] | [9] | [10] | [17] | [11] | [12] | [13]

Cc1cc(=O)c2c(O)c3c(O)cc(=O)c4c3c3c(cc(O)c1c23)C(C)(C)C=4O
active: [4] 13.2 µM | [5] 0.372 µM | [15] 14.8 µM | [6] 5.26 µM | [7] 2.96 µM | [9] 14.8 µM | [16] 0.372 µM | [17] 0.235 µM | [20] 5.9 µM | [11] 0.418 µM | [12] 0.59 µM | [13] 0.264 µM

C[Se]CCC(N)C(=O)O (centres undefined)
inactive: [4] | [5] | [15] | [7] | [10] | [17] | [20] | [12] | [13] | [18]

N=C(N=C(N)N)N1CCOCC1
inactive: [4] | [5] | [15] | [6] | [8] | [9] | [10] | [17] | [20] | [11] | [12] | [18]

CCN(CC)C(=S)SSC(=S)N(CC)CC
active: [4] 0.0074 µM | [5] 0.0118 µM | [15] 0.0066 µM | [6] 0.0372 µM | [7] 0.0235 µM | [17] 0.001 µM | [11] 0.001 µM | [19] 0.0166 µM | [12] 0.001 µM | [13] 0.001 µM

COc1cc(OC)c(C(=O)CCCN2CCCC2)c(OC)c1
inactive: [4] | [5] | [15] | [6] | [7] | [9] | [16] | [17] | [12] | [13]
active: [19] 0.059 µM

NC(=NCc1ccccc1)NC(=O)c1nc(Cl)c(N)nc1N
inactive: [4] | [15] | [7]
active: [5] 6.62 µM | [16] 10.5 µM | [11] 9.35 µM | [12] 0.935 µM | [13] 2.09 µM
